Rows were chosen to be rich in hits. Some 19% of all compounds tested hit in one or more screens of this group.
IL-1B inflam inh: inhibitors of inflammasome signaling (IL-1 beta secretion). THP-1 LPS/ATP IL-1B secretion, AlphaLISA, 16 h; active compounds read low. activity change, % at 57.5 µM. actives 4.7% (n = 360,000). AID 743279; in the data active means activity change below about -50%; inconclusive means mostly about -30% to -49%; further: on the % scale 0 is the no-effect control and ±100 the full control effect
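Secreted IL-1B measured by AlphaLISA bead assay after 16 h compound exposure of THP-1 cells; compounds (final up to 57.5 uM) added 1 h before LPS (250 ng/mL) and ATP (1.25 mM) stimulation; lower signal means less secretion.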
DT40 TDP1 CPT: growth inhibition of DT40 Tdp1-/-;hTDP1 cells with camptothecin (screen for TDP1 inhibitors). chicken DT40 Tdp1-/-;hTDP1 cells + 20 nM CPT, ATP luminescence, 48 h. AID 686979. Potency, µM (series often up to 46.2 µM), inactives show top-dose activity change, negative = growth inhibition, hits mostly inhibitors. actives 12% (n = 420,000); further: potency means the concentration at half of the fitted maximal effect; on the % scale 0 is the no-effect control and ±100 the full control effect; nearly all actives have a fitted effect of over 55% in size
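Chicken DT40 Tdp1-/- cells stably complemented with human TDP1 were seeded at 400 cells/well in medium containing 20 nM camptothecin, exposed to pin-transferred compounds, and grown at 37 °C for at least 48 hr. Viability was read as ATP luminescence.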
SW480 rereplic: DNA re-replication induction in SW480 cells | actives 1.8% (n = 340,000) | AID 624297 | SW480 DNA re-replication, Hoechst DNA content imaging, 48 h | Potency, µM (doses to about 46.1 µM), inactives show top-dose re-replication activation, usual class: activators; further: potency means the concentration at half of the fitted maximal effect; % of control where 0% means no effect; nearly all actives have a fitted effect of over 55% in size
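Readout is total intensity of Hoechst-stained nuclei, excited at 405 nm and collected at 500-530 nm. Compound treatment lasted 48 hr at 37 C in 5% CO2 before staining.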
MCF10A rerep: DNA re-replication induction in MCF 10a cells. MCF 10A DNA re-replication, Hoechst nuclear intensity, 48 h. Potency, µM (top dose mostly 46.1 µM), for the others: top-dose activity, positive = re-replication, actives largely listed as activators. actives 2.9% (n = 350,000); further: potency means the concentration at half of the fitted maximal effect; % of control where 0% means no effect; nearly all actives have a fitted effect of over 50% in size
TDP1 cell noCPT: qHTS for Inhibitors of human tyrosyl-DNA phosphodiesterase 1 (TDP1): qHTS in cells in absence of CPT. actives 15% (n = 420,000). DT40 Tdp1-/- hTDP1 cells, no CPT, ATP luminescence, 48 h. Potency, µM (doses to about 46.2 µM), without a hit: top-dose activity change, negative = growth inhibition, actives largely listed as inhibitors; further: potency means the concentration at half of the fitted maximal effect; on the % scale 0 is the no-effect control and ±100 the full control effect; nearly all actives have a fitted effect of over 55% in size
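Chicken DT40 Tdp1-/- cells stably complemented with human TDP1 were seeded at 400 cells/well with DMSO in place of 20 nM camptothecin. After compound pinning, cells grew at least 48 hr at 37 °C; viability read by CellTiter-Glo luminescence.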
Chronic BCR inh: inhibitors of chronic active B-cell receptor signaling | ABC-DLBCL IkBa-CBG/CBR reporter, luminescence ratio, 4 h | Potency, µM (doses to about 46.1 µM), without a hit: at the top dose activity change, negative = inhibition, hits mostly inhibitors | actives 0.05% (n = 340,000) | AID 493014; active means well fitted inhibition curve with a large enough effect in the signal ratio, with a control signal flat, not every such curve was filed as active; inconclusive means small, poorly fitted or top-dose-only effect, or effect the other way, or a change in a side signal; the % refers to the signal ratio;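 further: potency means the concentration at half of the fitted maximal effect; plate controls were basal doxycycline-induced cells for no effect and cells given 10 µM MG132 for full effect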
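Compounds up to 46 uM were incubated four hours with TMD8 cells whose green CBG68 luciferase is fused to IkappaBalpha; red CBR luminescence normalised the signal, and concentration-effect curves were fitted to fusion, red and ratio data.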
* = called active by the depositor; u = inconclusive; x = no result given; ! = not confirmed by another sample; [ ] = dose if it differs, or a comment. Unless noted, the call rests on the fitted dose curve; in most records, active means well fitted curve in the direction sought with a large enough effect; inconclusive means small, poorly fitted or top-dose-only effect, or another doubt; inactive means no such curve, though single readings can be large; an effect the other way counts as inactive or inconclusive.

SMILES	IL-1B inflam inh	DT40 TDP1 CPT	SW480 rereplic	MCF10A rerep	TDP1 cell noCPT	Chronic BCR inh
CCCCn1nnnc1C(c1cc2ccccc2o1)N1CCN(CC(=O)NC(C)C)CC1 (stereo not given)	-7	-18%	x	x	u	x
CCOC(=O)c1c(N)n(-c2ccccc2CC)c2nc3ccccc3nc12	x	x	x	x	x	4%
CCCc1[nH]nc2c1C1(CCN(C(=O)OCc3ccccc3)CC1)C(C#N)=C(N)O2	-13	21µM*	u	0%	u	u
Cc1cn([C@H]2C[C@H](O)[C@@H](/C=C/C(=O)NCCN3CCCCC3)O2)c(=O)[nH]c1=O	26	14%	x	x	16%	x
CC(C)c1ccc(C(C(=O)NC2CCCC2)N(C(=O)c2csnn2)C2CC2)cc1 (stereo not given)	-9	-30%	4%	4%	u	5%
COCCCNc1nc2c(c(=O)n(Cc3ccccc3)c(=O)n2C)n1C	x	7%	x	x	-21%	x
Cc1ccc(NC(=O)CSc2nnc(-c3cccnc3)s2)cc1	19	-1%	-6%	1%	-4%	0%
CC1CN(C(=S)NC(=O)c2cccc([N+](=O)[O-])c2)CC(C)O1 (stereo not given)	28	u	-10%	2%	16µM*	-10%
Cc1ccc(S(=O)(=O)N(CCCc2c(C)nc[nH]c2=O)c2ccccc2)cc1	-8	u	-7%	3%	-27%	x
C[C@@H]1CN([C@H](C)CO)C(=O)Cc2cc(NC(=O)Cn3cnnn3)ccc2O[C@@H]1CN(C)Cc1ccc(Cl)c(Cl)c1	-59*	18µM*	10%[9.22 µM]	-23%	u	u
CCC(C)c1ccccc1N1CC(C(=O)Nc2ccc(C)c(S(=O)(=O)N3CCOCC3)c2)CC1=O (stereo not given)	-2	u	-5%	-2%	u	-2%
CCOC(=O)c1c(C)n(-c2ccc(OC)cc2)c2ccc(OC(=O)COc3ccccc3)cc12	x	u	x	x	21µM*	x
COc1ccc(S(=O)(=O)N2CCOC2CNC(=O)C(=O)NCCc2c[nH]c3ccccc23)cc1C (stereo not given)	0	23µM*	8%	4%	23µM*	-16%
CC1CCCCN1S(=O)(=O)c1ccc(C(=O)Nc2nnc(C3CC3)o2)cc1 (stereo not given)	31	16µM*	u	16%	u	4%
COc1cc2sc3ccc(-c4ccc5[nH]ccc5c4)cc3c(=O)c2cc1OC	-16	5.8µM*	u	17%	5.8µM*	x
O=C(NCc1ccco1)c1cc2nc(-c3ccc4c(c3)OCO4)cc(C(F)(F)F)n2n1	-15	u	u	u	18µM*	u
O=C(O)c1cccc(S(=O)(=O)NCC2COc3ccccc3O2)c1 (stereo not given)	-9	-15%	-3%	-40%	-8%	-3%
CCN(CC)S(=O)(=O)c1ccc(N/N=C(\C)c2ccncc2)nc1	-5	23µM*	u	u	u	u
COc1cc(OC)c(OC)cc1CN1CCC(n2cc(C(=O)N3CCCCC3)nn2)CC1	x	8%[9.04 µM]	x	x	-8%	x
CC1CN(S(=O)(=O)c2ccc(Cl)c(S(=O)(=O)N3CC(C)OC(C)C3)c2)CC(C)O1 (stereo not given)	21	u	7%	3%	15µM*	-1%
COc1cc(/C=C/c2cc(C(F)(F)F)[nH]c(=O)n2)cc(OC)c1OC	-101*	u	21µM*	u	u	u
C=CCn1c2ccccc2c2nnc(SCN3C(=O)c4ccccc4C3=O)nc21	-17	-28%	1%	0%	-24%	-2%

Screening data as filed in PubChem BioAssay.
